Screening results as filed in PubChem BioAssay.
SKKanGAS inh: blocks kanamycin growth of S. pyogenes SKKanGAS strain; BacTiter-Glo, 6 h; inhibition, % at 7.5 µM; 300,000 tested, 1.3% active; AID 1662;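 active means mean replicate score, as percent of positive control median, at least 50; inconclusive means mean below 50 but one replicate at or above 50; inactive means mean and every replicate below 50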;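 further: strain carries kanamycin resistance gene driven by streptokinase promoter and grows in 40 µg/ml kanamycin; loss of luminescence reflects streptokinase promoter inhibition or plain growth inhibition; 0% = median of DMSO wells and 100% = positive control at its reference dose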
TIM10 inh: TIM10 yeast growth inhibition | S. cerevisiae TIM10 strain growth, BacTiter-Glo luminescence, 24 h | inhibition, % at 10 µM | 330,000 tested, 1.4% active | AID 463195;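 active means inhibition of 40% or more at the single tested concentration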;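 further: wild-type TIM10 isogenic control strain grown at permissive 25 °C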
Calb FLC: C. albicans growth modulation with fluconazole; C. albicans CaCi-2 (fluconazole-resistant clinical isolate) + fluconazole, Alamar Blue growth, 48 h; growth inhibition, % (concentration not given with the values); 300,000 tested, 0.57% active; AID 1979;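 active means growth inhibition above about 58% in most replicates, limit read from the data, passing the limit was not always enough; inconclusive means exactly half the replicates above a set limit; inactive means most replicates below a set limit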;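 further: all wells also contain fluconazole at 8 µg/ml as a sub-toxic cotreatment; 0% = median of DMSO wells and 100% = median of geldanamycin control wells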
tim23-1 inh: tim23-1 yeast growth inhibition. S. cerevisiae tim23-1 growth, BacTiter-Glo luminescence, 24 h. inhibition, % at 20 µM. 330,000 tested, 1.3% active;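 active means growth inhibition of the mutant yeast at or above 50%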;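 further: temperature-sensitive mutant grown at 25 °C; plate controls were DMSO-treated mutant yeast for no effect and medium wells lacking yeast for full effect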
tim10-1 inh: inhibits growth of tim10-1 mutant yeast | AID 463190 | 330,000 tested, 2.2% active | inhibition, % at 20 µM | S. cerevisiae tim10-1 ts strain growth, BacTiter-Glo, 24 h;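 active means inhibition of at least 40%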;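 further: mutant grown at 25 °C; 0% = DMSO wells with yeast and 100% = wells holding no yeast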
PfHsp90 set2: growth inhibition of yeast expressing Plasmodium Hsp90 | 310,000 tested, 0.32% active | inhibition, % at 9.4 µM | S. cerevisiae expressing PfHsp90, BacTiter-Glo ATP, 48 h; yeast lacking PDR1 and PDR3 efflux regulators;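 active means every replicate shows inhibition above about 80%, whatever the replicate mean, limit read from the data; inconclusive means mean inhibition reaches the set limit but some replicate falls short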;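 further: 0% = DMSO neutral controls and 100% = 20 µM radicicol positive controls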
tim10-1 conf: tim10-1 yeast growth inhibition, confirmed. 7,400 tested, 56% active. S. cerevisiae tim10-1 ts strain growth, BacTiter-Glo, 24 h. shares compounds with tim10-1 inh. AID 463213. inhibition, % at 20 µM;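 active means inhibition of yeast growth at or above a set limit in either of two repeat tests at 20 µM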;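 further: tim10-1 mutant grown at permissive 25 °C to find synthetic lethal compounds; 0% = DMSO yeast wells and 100% = medium wells without yeast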
* marks the source's active call; other numbers are inactive results; u = inconclusive; x = no result given. This is a sample that favours compounds with a hit; in the whole collection about 4.7% have one here.

SMILES	SKKanGAS inh	TIM10 inh	Calb FLC	tim23-1 inh	tim10-1 inh	PfHsp90 set2	tim10-1 conf
CC1(C)SC(=S)N(NC(=O)Nc2ccccc2)C1N(O)C(=O)Nc1cccc2ccccc12 (stereo not given)	39	14	9	31	42*	-6	24
Cc1ccccc1OCC(=O)Nn1c(COc2ccccc2)nc2ccccc2c1=O	22	13	-11	40	45*	-11	27
CCOC(=O)c1cc(C(C)(C)C)oc1CNC(=O)c1c(C)oc2c1CCCC2	9	28	-22	26	44*	-5	33*
Cc1ccsc1/C=C/c1ccc2ccccc2n1	10	3	-25	14	16	-2	x
Cc1ccc(N2C(=O)N3[C@H]4c5ccccc5OC[C@@H]4[C@@H](c4ccccc4)[C@@]3(C)C2=O)cc1	0	7	30	24	49*	-11	19
CCN(CC)CCCN(C(=O)c1ccco1)c1nc(-c2ccc(Cl)cc2)cs1	-3	15	-36	17	41*	-4	23
O=C(NCc1ccco1)C1CCN(C(=O)c2ccc(Cl)cc2Cl)CC1	4	8	4	2	-3	-34	x
O=C(Nc1cccc(C(=O)N2CCN(c3cccc(Cl)c3)CC2)c1)c1ccccc1	9	36	31	31	48*	x	37*
O=C(CCSc1ccccn1)c1ccccc1	-1	21	-6	18	29	-24	x
CCOc1cc(/C=N/O)cc(Br)c1OCc1ccc(Cl)cc1	4	-11	0	-18	54*	-2	27
CCn1c(SCc2c(F)cccc2Cl)nnc1-c1ccco1	6	13	0	43	49*	2	41*
O=C1NC(=O)/C(=C/c2cccc3ccccc23)S1	25	12	107*	41	47*	-35	35*
CC(C)(C)C(=O)Nc1cccc(-c2nc3ccccc3c(=O)o2)c1	11	25	-4	37	40*	-5	48*
COc1cccc(NC(=O)CN(C)C(=O)C2CCN(C(=O)c3ccccc3C)CC2)c1	-3	-1	0	-29	-16	x	x
O=C(N/N=C/c1c[nH]c2ccccc12)c1cccc(Cl)c1	-6	7	1	14	-5	18	x
CCCCN(Cc1ccco1)C(=O)C1CCCN(c2ncnc3c2nc2n3CCCCC2)C1 (stereo not given)	-9	15	-6	34	41*	-11	-2
CCCCC(CC)Cn1c(O)c(/C=C2\C=NN=C2c2ccccc2)sc1=S (stereo not given)	-3	3	-10	1	8	-9	x
N/C(=N\OC(=O)CCC1CCCC1)c1ccccc1	-1	35	-3	46	52*	7	44*
O=C(C(O)c1ccccc1)N1N=C(c2ccccc2)CC1(O)C(F)(F)F (stereo not given)	1	14	26	23	13	-45	x
CO/N=C/c1ccc(Sc2ccccc2)c([N+](=O)[O-])c1	14	-9	0	-4	-6	-34	x
Cc1ccccc1CN1C(=O)/C(=C\c2ccc(C(=O)NCCN3CCOCC3)cc2)Sc2ccccc21	15	17	-5	25	45*	7	-7
COc1ccc(OCC(=O)Nc2ccc(S(=O)(=O)N3CCOCC3)cc2)cc1	1	33	3	24	48*	-14	32*
CC(NC(=S)Nc1ccc(F)cc1)c1ccccc1 (stereo not given)	5	13	-6	28	24	-4	x
CCn1c(SCC(=O)N2CC(C)OC(C)C2)nc2c([nH]c3ccccc32)c1=O (stereo not given)	u	-1	-1	2	-8	-2	x
COc1ccccc1NC(=O)c1ccc(COc2ccccc2OC)o1	-2	25	4	25	41*	2	3
SMILES	SKKanGAS inh	TIM10 inh	Calb FLC	tim23-1 inh	tim10-1 inh	PfHsp90 set2	tim10-1 conf
O=C(COC(=O)Cc1ccccc1F)NCCNC(=O)COC(=O)Cc1ccccc1F	-3	6	3	-7	1	x	x
Cc1ccc(C)c2c1c1ccccc1n2C	-7	6	4	-4	2	-3	x
Cn1c(N)c(C(=O)COC(=O)C2CCC(C(C)(C)C)CC2)c(=O)n(C)c1=O (stereo not given)	4	10	2	19	42*	x	26
Cc1ccc(NC(=O)C2=C(O)CCn3c2nc2ccccc23)cc1	-6	20	9	27	43*	-26	0
COC(=O)c1ccccc1NC(=O)COC(=O)CO/N=C(\C)c1ccc2c(c1)OCO2	-3	9	-4	2	8	-3	x
CCOC(=O)C1CCCN(S(=O)(=O)c2cnc(Cl)c(Br)c2)C1 (stereo not given)	4	-1	x	15	-4	6	x
O=C(c1cc2c(=O)n3ccccc3nc2s1)N1CCN(Cc2ccc3c(c2)OCO3)CC1	2	40	5	42	43*	x	30
CCOC(=O)c1c(-c2ccccc2)csc1NC(=O)CCN1C(=O)c2ccccc2C1=O	5	-19	18	22	17	-7	x
O=S(=O)(NCCSc1ccc(Cl)cc1)c1ccc2c(c1)OCCO2	2	24	-80	30	56*	-11	49*
CC(NC(=O)c1ccccc1Cl)c1ccc(-n2ccnc2)cc1 (stereo not given)	-2	-10	6	-10	-6	13	x
O=C(NCc1ccccc1Cl)c1nnc(CS(=O)(=O)c2ccccc2)o1	1	3	-4	15	13	11	x
Cn1c(=O)[nH]c(=O)c2c1nc(SCC(O)CCl)n2Cc1ccccc1 (stereo not given)	3	-4	6	4	0	-14	x
COc1ccc2c(c1OC)C(=O)OC2C1c2c(cc3c(c2OC)OCO3)CCN1C (stereo not given)	-5	6	3	20	19	-2	x
O=C(N=Nc1c(O)[nH]c2ccccc12)Nc1ccccc1	x	x	x	x	x	-5	x
COc1ccc(C(=O)/C=C/c2ccccc2)c(OC)c1	-1	14	13	26	40*	1	21
COc1ccccc1C/C(N)=N/O	-5	13	1	-1	10	2	x
COC(=O)c1cccc(NC(=O)COc2cccc([N+](=O)[O-])c2)c1	2	16	7	8	16	-5	x
CCOC(=O)C1Nc2ccc(C(F)(F)F)cc2C2c3ccccc3CC12 (stereo not given)	27	-9	6	0	57*	-4	53*
Cc1nn(-c2ccccc2)c(Cl)c1C(=O)N1CCN(c2ncnc3c2cnn3-c2ccccc2)CC1	18	24	10	23	41*	-11	32*
CC(C)(C)NS(=O)(=O)c1ccc(Oc2ncc(C(F)(F)F)cc2Cl)cc1	4	30	-2	34	41*	-35	38*
N/C(=N\OC(=O)c1ccccc1)c1ccncc1	-4	4	-5	4	-8	2	x
